Reference: paper PMC5540273 (PLoS ONE, 2017)
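Further: kd values determined as follow-up on hits from a single-replicate KINOMEscan panel screen.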

What follows are molecules tested on TNNI3K.
`Nc1ncnc2c1ncn2-c1cccc(F)c1` [SKF-97560] was tested, and the Kd was over 10000 nM.
`Nc1nc(-c2ccccc2F)c(-c2ccnc3ccccc23)s1` [GW560459] showed a Kd of over 10000 nM.
With `COc1ccc(Nc2nccc(N3CCC(NS(=O)(=O)c4ccc(NC(C)=O)cc4)C3)n2)cc1` (stereo not shown) [GSK1379729] the Kd was over 10000 nM.

Each molecule was assayed on TYK2(JH1domain-catalytic).
`COc1cc(Nc2nccc(N3CCC(NC(=O)C4COc5ccccc5O4)C3)n2)cc(OC)c1OC` (stereo not shown) [GSK1379761] gave a Kd of 1500 nM.
In the case of `COc1cccc(-n2cnc3c(N)ncnc32)c1` [SKF-97416], the Kd is reported as over 10000 nM.
`COc1ccc(Nc2nccc(N3CCC(NS(=O)(=O)c4ccc(NC(C)=O)cc4)C3)n2)cc1` (stereo not shown) [GSK1379729] was tested, and the Kd was 86 nM.

What follows are molecules tested on T1, VPS34.
T1 construct: gene PIK3C3
In the case of `COc1ccc(Nc2nccc(N3CCC(NS(=O)(=O)c4ccc(NC(C)=O)cc4)C3)n2)cc1` (stereo not shown) [GSK1379729], the Kd is reported as 97 nM.
For `Cc1nn2c(=O)cc(N3CCOCC3)nc2n1Cc1cccc(Cl)c1Cl` [GSK2342769], the Kd was 0.43 nM.
With `Cc1ccccc1COc1cc(-n2cnc3cc(Cl)ccc32)sc1C(N)=O` [GW813349] the Kd was over 10000 nM.
Work on `O=c1cc(N2CCOCC2)nc2n(Cc3ccc(F)c(Cl)c3)ccn12` [GSK2297099] yielded a Kd of 15 nM.
